Test results taken from PubChem BioAssay (NCATS).
Results filed as inconclusive are left out. Calls of active or inactive are those of the source. Calls come from the whole dose curve; as a rule, active = well fitted inhibition curve with a large enough effect; inconclusive = small, poorly fitted or top-dose-only effect; inactive = flat fitted curve, though single readings scatter.

Legend:
Experiment in all cases: qHTS profiling for inhibitors of Plasmodium falciparum proliferation (AID 504749); note: nearly all actives have a fitted effect of over 60% in size
Settings in all cases: P. falciparum in erythrocytes, SYBR Green DNA, 72 h; series mostly up to 28.7 µM
3D7 = system: 3D7
Summary of the method: (§1)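 Each compound contacts P. falciparum-infected red blood cells for 72 h at 37 C; lysis buffer (Tris, EDTA, saponin, Triton X, SYBR Green I) is added and fluorescence measured next morning; values normalized to controls.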

CP215 = system: CP215
Summary of the method: as §1

CP217 = system: CP217
Summary of the method: as §1

CP250 = system: CP250
Summary of the method: as §1

CP256 = system: CP256
Summary of the method: as §1

CP269 = system: CP269
Summary of the method: as §1

CP291 = system: CP291
Summary of the method: as §1

CP315 = system: CP315
Summary of the method: as §1

CP325 = system: CP325
Summary of the method: as §1

CP335 = system: CP335
Summary of the method: as §1

DIV14 = system: DIV14
Summary of the method: as §1

DIV17 = system: DIV17
Summary of the method: as §1

Dd2 = system: Dd2
Summary of the method: as §1

FAB9 = system: FAB9
Summary of the method: as §1

GB4 = system: GB4
Summary of the method: as §1

JCK = system: JCK
Summary of the method: as §1

N140 = system: N140
Summary of the method: as §1

PC15 = system: PC15
Summary of the method: as §1

SC27B = system: SC27B
Summary of the method: as §1

TAB165 = system: TAB165
Summary of the method: as §1

Measured: Potency

C[C@]12CC[C@H]3c4ccc(O)cc4CC[C@@H]3[C@H]1CC[C@@H]2OP(=O)(O)O
inactive: 3D7 | CP215 | CP217 | CP250 | CP256 | CP269 | CP291 | CP315 | CP325 | CP335 | DIV14 | DIV17 | Dd2 | FAB9 | GB4 | JCK | N140 | PC15 | SC27B | TAB165

N[C@@H](Cc1ccccc1)C(=O)O
inactive: 3D7 | CP215 | CP217 | CP250 | CP256 | CP269 | CP291 | CP315 | CP325 | CP335 | DIV14 | DIV17 | Dd2 | FAB9 | GB4 | JCK | N140 | PC15 | SC27B | TAB165
